Results filed as inconclusive are left out. The source made the active and inactive calls. Unless noted, the call rests on the fitted dose curve; in most records, active means well fitted curve in the direction sought with a large enough effect; inconclusive means small, poorly fitted or top-dose-only effect, or another doubt; inactive means no such curve, though single readings can be large; an effect the other way counts as inactive or inconclusive.
Columns and labels:
[1] = P-glycoprotein substrates identified in KB-8-5-11 adenocarcinoma cell line, qHTS therapeutic library screen (AID 1346987); further: nearly all actives have a fitted effect of over 65% in size; further: potency means the concentration at half of the fitted maximal effect
Procedure, shortened: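 In this qHTS, P-gp-rich KB-8-5-11 cells received library compounds across a concentration range. Viability was quantified by luminescence after 72 h at 37 degree C.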

[2] = biological target: Cytochrome P450 2D6 (Homo sapiens) (UniProt P10635); test: Cytochrome P450 family 2 subfamily D member 6 (CYP2D6) small molecule antagonists: luciferase biochemical (cell-free) qHTS assay (AID 1645840; active means well fitted curve in the direction sought with a large enough effect in the repeat runs; an effect the other way counts as inactive or inconclusive; further: nearly all actives have a fitted effect of over 55% in size; further: potency means the concentration at half of the fitted maximal effect; on activity change, negative = inhibition: on the % scale 0 is the no-effect control and ±100 the full control effect)
Sequence of Cytochrome P450 2D6 (Homo sapiens) (P10635 whole entry, looked up): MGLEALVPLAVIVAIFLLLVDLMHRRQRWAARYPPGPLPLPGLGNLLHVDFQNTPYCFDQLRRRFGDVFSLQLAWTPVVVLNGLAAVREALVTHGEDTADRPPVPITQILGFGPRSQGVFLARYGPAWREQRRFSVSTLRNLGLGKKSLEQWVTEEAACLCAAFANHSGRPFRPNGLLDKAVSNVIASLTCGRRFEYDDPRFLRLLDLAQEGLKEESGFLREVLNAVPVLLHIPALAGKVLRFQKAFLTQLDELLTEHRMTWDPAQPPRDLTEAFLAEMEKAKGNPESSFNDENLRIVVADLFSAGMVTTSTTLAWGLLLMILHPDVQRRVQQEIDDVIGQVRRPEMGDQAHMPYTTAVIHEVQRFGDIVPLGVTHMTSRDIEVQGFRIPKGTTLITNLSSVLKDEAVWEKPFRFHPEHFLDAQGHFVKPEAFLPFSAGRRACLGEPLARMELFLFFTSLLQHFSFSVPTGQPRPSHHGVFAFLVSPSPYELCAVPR
Procedure, shortened: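 P450-Glo CYP2D6 system: proluciferin substrate converted by enzyme to luciferin, read by luminescence proportional to activity. Enzyme-substrate mix with compound 10 min at room temperature, then NADPH regeneration 1 h before detection reagent.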

[3] = biological target: Cytochrome P450 2C9 (Homo sapiens) (UniProt P11712); test: Cytochrome P450 family 2 subfamily C member 9 (CYP2C9) small molecule antagonists: luciferase biochemical (cell-free) qHTS assay (AID 1645842; active means well fitted curve in the direction sought with a large enough effect in the repeat runs; an effect the other way counts as inactive or inconclusive; further: nearly all actives have a fitted effect of over 55% in size; further: potency means the concentration at half of the fitted maximal effect; on activity change, negative = inhibition: on the % scale 0 is the no-effect control and ±100 the full control effect)
Sequence of Cytochrome P450 2C9 (Homo sapiens) (P11712 whole entry, looked up): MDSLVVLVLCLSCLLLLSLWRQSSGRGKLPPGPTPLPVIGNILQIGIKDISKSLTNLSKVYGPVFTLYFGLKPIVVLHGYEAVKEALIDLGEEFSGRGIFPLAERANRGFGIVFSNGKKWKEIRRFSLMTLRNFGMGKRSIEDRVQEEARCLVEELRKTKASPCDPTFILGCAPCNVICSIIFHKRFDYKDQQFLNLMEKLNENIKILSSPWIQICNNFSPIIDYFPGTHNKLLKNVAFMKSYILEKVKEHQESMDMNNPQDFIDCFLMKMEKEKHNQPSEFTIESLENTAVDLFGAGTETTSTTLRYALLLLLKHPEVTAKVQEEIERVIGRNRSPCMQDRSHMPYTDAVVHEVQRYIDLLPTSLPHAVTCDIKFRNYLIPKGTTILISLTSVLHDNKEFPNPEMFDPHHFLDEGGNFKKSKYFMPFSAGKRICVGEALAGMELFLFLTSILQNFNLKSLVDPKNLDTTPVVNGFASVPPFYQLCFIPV
Procedure, shortened: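 P450-Glo CYP2C9 system: proluciferin substrate with enzyme in mix containing 0.4% BSA, 10 min at room temperature, then NADPH regeneration solution added and incubated 1 h at 37C. Detection reagent stopped reaction; luminescence read after 20 min as RLU.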

[4] = tested on: CRL-7250; test: Cytotoxic Profiling of Annotated Libraries Using Quantitative High-Throughput Screening (AID 1296008); settings: Five cell lines viability, CellTiter-Glo ATP luminescence, 48-72 h; max response: stronger effect = lower value; further: nearly all actives have a fitted effect of over 60% in size; further: potency means the concentration at half of the fitted maximal effect; on max response: on the % scale 0 is the no-effect control and ±100 the full control effect
Procedure, shortened: (§1)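 Compounds were pin-transferred onto cells and incubated 48 or 72 hr at 37 degree Celsius, 95% humidity. CellTiter-Glo was added, plates sat 10 min at room temperature, then ATP-coupled luminescence was imaged as the viability read-out.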

[5] = tested on: KB-3-1; test: as above; settings: Five cell lines viability, CellTiter-Glo ATP luminescence, 48-72 h; max response: stronger effect = lower value
Procedure, shortened: as §1

[6] = tested on: CAOV3; test: Primary qHTS to identify gynecologic anti-cancer compounds using libraries of approved drugs and bioactive compounds (AID 1345084); settings: Gynecologic cancer cell panel viability, ATPlite luminescence, 48 h; series mostly up to 57.5 µM; further: nearly all actives have a fitted effect of over 55% in size; further: potency means the concentration at half of the fitted maximal effect
Procedure, shortened: (§2)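 48 h compound exposure at 37 C, 5% CO2; five-point qHTS. ATPlite luminescence readout of cell ATP.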

[7] = tested on: HeLa; test: as above; settings: Gynecologic cancer cell panel viability, ATPlite luminescence, 48 h; series mostly up to 57.5 µM
Procedure, shortened: as §2

[8] = tested on: SKOV3; test: as above; settings: Gynecologic cancer cell panel viability, ATPlite luminescence, 48 h; series mostly up to 57.5 µM
Procedure, shortened: as §2

[9] = Primary qHTS for inhibitors of nuclear receptor binding SET domain protein 2 (NSD2) in an isogenic RCH-ACV NSD2 p.E1099K mutant (9B) (AID 1645876); further: nearly all actives have a fitted effect of over 70% in size; further: potency means the concentration at half of the fitted maximal effect
[10] = Primary qHTS for inhibitors of nuclear receptor binding SET domain protein 2 (NSD2) in an RCH-ACV wild type WT cells (2C) (AID 1645877); further: nearly all actives have a fitted effect of over 70% in size; further: potency means the concentration at half of the fitted maximal effect
[11] = biological target: Catechol O-methyltransferase (Homo sapiens) (UniProt P21964); test: Confirmatory Screen for Target Class Profiling of Small Molecule Inhibitors of Methyltransferases (AID 1745852; calls by dose curve; on activity change, negative = inhibition: on the % scale 0 is the no-effect control and ±100 the full control effect); settings: MTase-Glo luminescence, SAH detection, recombinant enzyme; measured here: COMT max response; stronger effect = lower value
Sequence of Catechol O-methyltransferase (Homo sapiens) (P21964 whole entry, looked up): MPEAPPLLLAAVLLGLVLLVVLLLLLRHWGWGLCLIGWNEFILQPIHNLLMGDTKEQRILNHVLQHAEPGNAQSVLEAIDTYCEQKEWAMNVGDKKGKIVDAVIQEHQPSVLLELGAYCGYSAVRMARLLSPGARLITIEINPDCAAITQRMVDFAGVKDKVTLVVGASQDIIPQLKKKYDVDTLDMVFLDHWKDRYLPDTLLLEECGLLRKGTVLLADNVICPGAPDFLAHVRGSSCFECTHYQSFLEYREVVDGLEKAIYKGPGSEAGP

[12] = biological target: Guanidinoacetate N-methyltransferase (Homo sapiens) (UniProt Q14353); test: as above; settings: activity change, negative = inhibition: at 57.3 µM (top of the series) unless noted
[13] = biological target: Nicotinamide N-methyltransferase (Homo sapiens) (UniProt P40261); test: as above; settings: MTase-Glo luminescence, SAH detection, recombinant enzyme; measured here: NNMT max response; stronger effect = lower value
Sequence of Nicotinamide N-methyltransferase (Homo sapiens) (P40261 whole entry, looked up): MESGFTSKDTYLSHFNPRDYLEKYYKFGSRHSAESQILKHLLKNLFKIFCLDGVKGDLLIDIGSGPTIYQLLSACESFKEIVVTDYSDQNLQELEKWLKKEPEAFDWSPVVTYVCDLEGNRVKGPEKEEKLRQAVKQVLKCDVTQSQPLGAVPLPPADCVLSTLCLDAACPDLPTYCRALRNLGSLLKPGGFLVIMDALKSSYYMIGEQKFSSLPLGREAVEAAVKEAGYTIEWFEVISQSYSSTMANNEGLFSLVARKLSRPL

[14] = biological target: Phenylethanolamine N-methyltransferase (Homo sapiens) (UniProt P11086); test: as above; settings: MTase-Glo luminescence, SAH detection, recombinant enzyme; measured here: PNMT max response; stronger effect = lower value
Sequence of Phenylethanolamine N-methyltransferase (Homo sapiens) (P11086 whole entry, looked up): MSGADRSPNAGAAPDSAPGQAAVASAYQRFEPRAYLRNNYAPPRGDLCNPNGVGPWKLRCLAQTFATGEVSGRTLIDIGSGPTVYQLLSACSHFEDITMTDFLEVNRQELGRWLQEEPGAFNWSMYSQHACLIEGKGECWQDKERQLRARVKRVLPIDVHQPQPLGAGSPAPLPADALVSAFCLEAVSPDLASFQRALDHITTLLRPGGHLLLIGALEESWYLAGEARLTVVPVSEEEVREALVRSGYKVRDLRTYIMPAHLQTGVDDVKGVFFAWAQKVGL

[15] = tested on: HACAT; test: qHTS assay to identify novel small-molecules to repurpose for Merkel cell carcinoma treatment (AID 1296009); settings: MCC and control cell lines, CellTiter-Glo viability, 72 h; at 44.8 µM (top of the series) unless noted; further: nearly all actives have a fitted effect of over 60% in size
Procedure, shortened: (§3)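 Luminescence from CellTiter-Glo, read 10 min after addition at room temperature, reported viability following a 72 hr, 37 degree celsius treatment with NPC or MIPE compounds in titration; values normalized to plate controls.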

[16] = tested on: NIH3T3; test: as above; settings: MCC and control cell lines, CellTiter-Glo viability, 72 h; at 44.8 µM (top of the series) unless noted
Procedure, shortened: as §3

[17] = P-glycoprotein substrates identified in KB-3-1 adenocarcinoma cell line, qHTS therapeutic library screen (AID 1346986); further: nearly all actives have a fitted effect of over 60% in size
Procedure, shortened: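 Using luminescence to quantify ATP, parental and P-gp-overexpressing KB cells were compared after 72 h compound titration. KB-8-5-11 was also run with the P-gp inhibitor tariquidar.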

COC1(C[S@@](=O)c2ccccc2)CCN(CCc2c[nH]c3ccc(F)cc23)CC1
inactive: Potency [1] | Potency [3] | max response [4] 3.05% | max response [5] 6.86% | Potency [6] | Potency [7] | Potency [8]
active: Potency [2] 2390 nM

Oc1ccc2c(c1)C13CCCC[C@H]1[C@@H](C2)N(CC1CCC1)CC3
-7.17%: activity [14]
-6.87%: activity change, negative = inhibition [12]
inactive: max response [4] -16.2% | max response [5] -12.4% | outcome [15] | Potency [6] | Potency [7]
-13.8%: activity [13]
-7.63%: activity [11]
active: Potency [9] 23000 nM | Potency [10] 23000 nM

C[C@H]1CN(CC[C@H](O)C2CCCCC2)CC[C@@]1(C)c1cccc(O)c1
active: Potency [2] 5350 nM
inactive: max response [4] 4.91% | max response [5] -5.46% | Potency [6] | Potency [7] | Potency [8]

CC1(C)C(=O)N(c2ccc(C#N)c(C(F)(F)F)c2)C(=S)N1c1ccc(C(N)=O)c(F)c1
active: Potency [3] 19000 nM
inactive: Potency [1] | Potency [2] | Potency [9] | Potency [10] | max response [4] 4.24% | max response [5] -16.1% | outcome [15] | Potency [7] | Potency [8]

CCCCOC(=O)c1ccnc2cc(C(OCCN3CCCCC3)c3ccccc3Cl)sc12 (stereo not drawn)
-6.9%: activity [11]
-16.1%: activity [14]
-22.8%: activity [13]
6.41%: activity change, negative = inhibition [12]
active: Potency [9] 23000 nM
inactive: max response [4] -4.2% | outcome [15] | Potency [6] | Potency [7] | Potency [8]

c1ccc(C2(c3ccccc3)OC[C@@H]([C@H]3CCCCN3)O2)cc1
inactive: max response [4] -2.49% | max response [5] -9.58% | Potency [6] | Potency [7] | Potency [8]
active: Potency [2] 849 nM

Cc1cccc(NC(=O)NC2N=C(c3ccccc3)c3ccccc3N(CC(=O)c3ccccc3C)C2=O)c1 (stereo not drawn)
inactive: Potency [1] | Potency [2] | max response [4] 0.833% | max response [5] 7.53% | outcome [15] | outcome [16] | Potency [8]

CN1C(=O)C(Cc2ccc3ccccc3c2)N=C(c2ccc(O)cc2)c2cc(Cl)ccc21 (stereo not drawn)
inactive: max response [4] -21.8% | max response [5] -24.1% | outcome [15] | Potency [6] | Potency [7] | Potency [8]
active: Potency [2] 10700 nM

CCC(C)C1NC(=O)C(C(C)=O)=C1O (stereo not drawn)
inactive: max response [4] -9.18% | max response [5] -22.8% | outcome [15] inactive [at 92 µM] | Potency [6] | Potency [7] | Potency [8]

C=C(C)[C@@]12O[C@@H]1[C@@]1(C)C(=C[C@H]2O)CC[C@@H](O)[C@@H]1C
inactive: Potency [17] | Potency [1] | Potency [9] | Potency [10] | max response [4] -1.42% | outcome [5] | Potency [6] | Potency [7] | Potency [8]

NCCCCCNC1(c2ccccc2)CCCCC1
inactive: Potency [1] | Potency [3] | max response [4] -4.91% | max response [5] -2.11% | outcome [15] | Potency [6] | Potency [7] | Potency [8]
active: Potency [2] 2130 nM

CCC1CN2CCc3cc(OC)c(OC)cc3C2CC1CC1=NCCc2cc(O)c(OC)cc21 (stereo not drawn)
-6.53%: activity [13]
-74.9%: activity [11]
inactive: Potency [1] | Potency [9] | max response [4] -0.358% | max response [5] -7.09% | outcome [15] inactive [at 17.4 µM] | Potency [6] | Potency [7] | Potency [8]
-9.58% [at 29.8 µM]: activity change, negative = inhibition [12]
-6.3%: activity [14]

CC[C@@H]1C[C@H]2CC[C@H](O2)[C@H](C)C(=O)O[C@@H](C)C[C@@H]2CC[C@@H](O2)[C@@H](C)C(=O)O[C@H](C)C[C@H]2CC[C@H](O2)[C@H](C)C(=O)O[C@@H](C)C[C@@H]2CC[C@@H](O2)[C@@H](C)C(=O)O1
active: Potency [1] 1220 nM | Potency [9] 21.6 nM | Potency [10] 24.2 nM | Potency [4] 432 nM | Potency [5] 96.8 nM | Potency [6] 562 nM | Potency [7] 562 nM | Potency [8] 562 nM

CCCN(CCC)[C@@H]1CCc2ccc3[nH]c(C#N)cc3c2C1
-4.55%: activity [14]
inactive: Potency [17] | Potency [1] | Potency [9] | Potency [10] | outcome [4] | outcome [15] | outcome [16] | Potency [6] | Potency [7]
-9.72%: activity [13]
-0.359%: activity [11]
0%: activity change, negative = inhibition [12]
active: Potency [2] 338 nM

Source: PubChem BioAssay (NCATS)
